Glyco luc inh – increase of ERlucT glycosylation luciferase signal, primary screen, N-linked glycosylation inhibitor project, D54 ERlucT cells, luminescence, set 2; D54 ERlucT glycosylation luciferase reporter, 24 h; percent of 100 nM tunicamycin response; reporter increase, % at 12.5 µM; hit rate 0.23% among 360,000;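 active means mean luciferase reporter signal, scaled so untreated is 0 and the glycosylation-blocking control 100, at or above a set limit in every replicate; inconclusive means mean reaches the limit but not every replicate does; inactive means mean below the limit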;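 further: luciferase carries N-glycosylation sites so blocking glycosylation raises the light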
DENV2 CPE – inhibitors of DENV2 cytopathic effect, primary screen, cell-based, plate reader, single concentration. hit rate 1.7% among 350,000. DENV2-infected cells, cytopathic effect rescue. CPE inhibition, % at 9.99 µM; in the data active means CPE inhibition above about 20%, passing the limit was not always enough; inconclusive means no clear call, values can overlap the other calls; tested in BHK-21 cells
Rtt109 HAT inh – inhibitors of C. albicans Rtt109/Vps75 HAT, primary screen, biochemical, ThioGlo CoA-SH fluorescence, plate reader; hit rate 0.16% among 330,000; purified Rtt109/Vps75, 4 h; AID 540336, 2011; inhibition, % at 34.9 µM;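 active means inhibition of at least 50% in every replicate; inconclusive means best replicate reaches 50% inhibition but some replicates fall short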
Target sequence (Q5AAJ8 whole entry, looked up): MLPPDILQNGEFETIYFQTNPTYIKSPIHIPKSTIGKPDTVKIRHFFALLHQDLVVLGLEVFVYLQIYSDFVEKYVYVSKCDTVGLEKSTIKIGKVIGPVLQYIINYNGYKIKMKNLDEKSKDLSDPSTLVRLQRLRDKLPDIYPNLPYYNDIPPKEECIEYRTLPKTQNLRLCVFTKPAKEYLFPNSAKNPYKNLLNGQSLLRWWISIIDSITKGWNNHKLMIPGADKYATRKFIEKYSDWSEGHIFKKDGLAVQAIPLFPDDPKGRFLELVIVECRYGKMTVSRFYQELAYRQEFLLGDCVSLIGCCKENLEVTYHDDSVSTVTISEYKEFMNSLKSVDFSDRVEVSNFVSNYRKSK
PglD DTNB – C. jejuni PglD acetyltransferase inhibitors, primary screen, biochemical, DTNB colorimetric, single point. inhibition, % at 12.5 µM. hit rate 0.098% among 360,000. UDP-N-acetylbacillosamine N-acetyltransferase PglD (Campylobacter jejuni). AID 602405, 2012. purified PglD enzyme, DTNB colorimetric CoA detection; in the data active means inhibition above about 16%, passing the limit was not always enough; inconclusive means no clear call, values can overlap the other calls
A number is an active result; . = inactive; ? = inconclusive; / = no result shown. The full list was thinned out, with hits kept by preference.

SMILES | Glyco luc inh | DENV2 CPE | Rtt109 HAT inh | PglD DTNB
COCCNC(=O)C1(C)CCN(C(=O)c2ccc3sccc3c2)C1 (stereo not drawn) | . | 54 | / | .
CCOC(=O)c1ccc(S(=O)(=O)N2CCC(C(=O)OCC)CC2)cc1 | . | / | . | .
C[C@@H]1CN([C@H](C)CO)C(=O)c2cccc(N(C)C)c2O[C@@H]1CN(C)C(=O)Nc1ccc2c(c1)OCO2 | / | 26.9 | / | .
CCC(=O)N1CCCCN2[C@H](C1)[C@H](c1ccc(C#Cc3cccnc3)cc1)[C@@H]2CO | / | 28 | / | .
COc1ccc(S(=O)(=O)NC2CC3CCC2C3)cc1 (stereo not drawn) | . | . | . | .
COc1cccc(-c2ccc([C@H]3[C@H](CO)N4CCCCN(C(=O)c5ccc(F)cc5)C[C@@H]34)cc2)c1 | / | 37 | / | .
COCC(=O)N1C[C@@H](C)[C@@H](OC)CN(C)C(=O)c2cc(NC(=O)Nc3cccc(F)c3)ccc2OC[C@H]1C | / | ? | / | .
C[C@@H]1CCCCO[C@H](CN(C)C(=O)Nc2ccc(C(F)(F)F)cc2)[C@@H](C)CN([C@@H](C)CO)C(=O)c2cc(NS(=O)(=O)c3ccc(F)cc3)ccc2O1 | / | . | / | .
CN(CC(=O)Nc1ccc(Cl)cc1)C(=O)c1cccc(S(=O)(=O)NCc2ccccc2)c1 | . | ? | 60 | .
COc1ccc(S(=O)(=O)N2CCCCCC2)cc1C(=O)N(C)CCOc1ccc(Cl)cc1 | . | . | . | .
Cc1noc(C)c1NC(=O)Nc1cccc2c1O[C@H](CN(C)C(=O)Nc1ccc(C(F)(F)F)cc1)[C@H](C)CN([C@@H](C)CO)C2=O | / | / | / | .
O=C(COCc1ccccc1)N[C@@H]1c2ccccc2CC[C@H]1OCc1ccccc1 | . | . | . | .
Cc1noc(C)c1NC(=O)N(C)C[C@@H]1Oc2c(cccc2N(C)C)C(=O)N([C@H](C)CO)C[C@@H]1C | / | 23.8 | / | .
CCOC(=O)c1ccc(NC(=O)c2nc[nH]c2C(=O)NC2CCN(C(=O)OC(C)(C)C)CC2)cc1 | . | 68 | . | .
CCOc1ccc(C2NC(=O)C(C#N)=C(S)N2c2ccc(OC)cc2)cc1OC (stereo not drawn) | . | / | 144 | .
CCN(CC)c1ccc(/C=N/N2C(=O)c3ccccc3C2=O)c(O)c1 | . | 42.4 | . | .
COc1ccc2c3c([nH]c2c1)[C@H](CO)N(C(=O)c1ccc(F)cc1)CC31CN(Cc2cccnc2)C1 | / | 45 | / | /
COC(=O)c1ccc(NC(=O)c2ccc(NS(=O)(=O)c3cccc4cccnc34)cc2)cc1 | . | / | . | .
CCC(=O)N1[C@H](CN(C)C(C)=O)[C@H](c2ccc(-c3cccnc3)cc2)[C@@H]1CO | / | 29 | / | .
CCOC(=O)CN1CC23C=CC(O2)C(C(=O)NC2CCCCCC2)C3C1=O (stereo not drawn) | . | . | . | .
CCOC(=O)c1[nH]c(C)c(C(=O)OCC(=O)N2CC(=O)Nc3ccccc32)c1C | . | 71 | . | .
CO[C@H]1CN(C)C(=O)c2cc(NS(=O)(=O)c3cccc(F)c3)ccc2OC[C@H](C)N(Cc2cc(F)ccc2F)C[C@@H]1C | / | . | / | .
COc1ccc(CN(C)C[C@H]2OCCCC[C@H](C)Oc3ccc(NS(=O)(=O)c4ccc(Cl)cc4)cc3C(=O)N([C@@H](C)CO)C[C@@H]2C)cc1 | / | 30 | / | .
COCC(=O)N(C)C[C@@H]1Oc2ncc(-c3ccc(C#N)cc3)cc2C(=O)N([C@@H](C)CO)C[C@@H]1C | / | . | / | .
N#Cc1cccc(-c2ccc3c(c2)[C@@H]2[C@@H](CCN2S(=O)(=O)c2ccccc2F)[C@H](CO)N3)c1 | / | . | / | .
SMILES | Glyco luc inh | DENV2 CPE | Rtt109 HAT inh | PglD DTNB
O=C(/C=C/c1cccnc1)c1ccc([N+](=O)[O-])cc1 | 35 | . | . | .
Cn1c(N)c(C(=O)COC(=O)Cc2ccc(Cl)c(Cl)c2)c(=O)n(C)c1=O | . | 57 | . | .
CCNC(=O)c1cc2c(=O)n3cccc(C)c3nc2n(CCc2ccccc2)c1=N | 46 | / | . | .
Cc1ccc(SC[C@H](Cc2ccccc2)N2CC[C@@H](C)CCC2=O)cc1 | . | 94 | . | .
Cc1ccc([C@H]2C(C(=O)O)=C[C@@H](C(C)(C)C)N2S(=O)(=O)c2ccc(C)cc2)cc1 | . | ? | . | .
Cc1ccc(S(=O)(=O)Cc2ccccc2Cl)cc1 | . | 29 | . | /
C[C@H]1CN([C@@H](C)CO)C(=O)CCCn2cc(nn2)CO[C@H]1CN(C)Cc1ccc(C(=O)O)cc1 | / | 25 | / | /
Cc1cc(OC(C)C(=O)NCCCN2CCOCC2)ccc1Cl (stereo not drawn) | . | . | . | .
COc1ccc(CN(C)C[C@H]2OCCCC[C@H](C)Oc3ccc(NS(=O)(=O)c4ccc(Cl)cc4)cc3C(=O)N([C@@H](C)CO)C[C@H]2C)cc1 | / | . | / | .
Cc1ccc2nc(N(CCCN(C)C)C(=O)c3sc4ccccc4c3Cl)sc2c1 | . | / | 55 | .
CO[C@H]1CN(C)C(=O)c2ccc(NS(=O)(=O)CC(F)(F)F)cc2OC[C@H](C)N(Cc2cccnc2)C[C@@H]1C | / | . | / | .
COc1ccccc1CNC(=O)C[C@H]1C[C@@H]2c3cc(N(C)C)ccc3O[C@@H]2[C@@H](CO)O1 | / | . | / | .
C[C@@H]1CCCCO[C@@H](CN(C)C(=O)Nc2ccc(F)cc2)[C@@H](C)CN([C@H](C)CO)C(=O)c2cc(NS(=O)(=O)c3ccccc3)ccc2O1 | / | 31.3 | / | .
C[C@@H]1CN([C@H](C)CO)S(=O)(=O)c2ccc(C3=CCCCC3)cc2O[C@@H]1CN(C)Cc1cncnc1 | / | . | / | .
CN1CCN(C(=O)C2CC(=O)N(c3ccc(Cl)cc3)C2)CC1 (stereo not drawn) | . | . | . | .
COc1cccc(-c2ccc([C@@H]3[C@@H](C#N)N(C(=O)Cc4ccccc4)[C@@H]3CO)cc2)c1 | / | 26 | / | .
Nc1ccn([C@@H]2O[C@H](C(=O)NCCc3ccc(F)cc3)[C@@H](O)[C@H]2O)c(=O)n1 | . | 87.3 | / | .
CC(OC(=O)c1ccc(C(C)(C)C)cc1)C(=O)NC1CCCCC1C (stereo not drawn) | . | . | . | .
Cc1ccnc(NC(=O)C(Cc2ccccc2)NC(=O)c2ccccc2)c1 (stereo not drawn) | 25 | 38 | . | .
CCS(=O)(=O)N1CCCCN2[C@H](CO)[C@H](c3ccc(C#Cc4ccccn4)cc3)[C@@H]2C1 | / | . | / | .
COc1ccccc1-c1ccccc1[C@H]1[C@@H](CO)N(C(=O)C2CCC2)[C@H]1C#N | / | . | / | /
COc1ccccc1OCC(=O)N/N=C/C=C/c1ccc([N+](=O)[O-])o1 | 58 | . | . | .
CC(C)C(=O)Nc1ccc2c(c1)C(=O)N(C)[C@H]1CC[C@H](CC(=O)NCc3ccccc3F)O[C@H]1CO2 | / | . | / | .
COc1ccc(S(=O)(=O)Nc2ccc3c(c2)C(=O)N([C@@H](C)CO)C[C@@H](C)[C@@H](CN(C)S(=O)(=O)c2ccc(Cl)cc2)OCCCC[C@H](C)O3)cc1 | / | 35 | / | .
COC(=O)C1=COC(OC2OC(CO)C(O)C(O)C2O)C2C(C)CC(=O)C12 (stereo not drawn) | . | . | / | .
CCOC(=O)C(=CNc1cccc(N)n1)C(=O)OCC | . | / | . | .

Assay outcomes: PubChem BioAssay, Broad Institute
